Measured values from PubChem BioAssay (NCATS).
Activity calls are given as the source filed them. Entries that show only a call come without a potency. The call rests on the fitted dose curve; in most records, active means well fitted cell-killing curve with a large enough effect; inconclusive means small, poorly fitted or top-dose-only effect; inactive means flat fitted curve, though single readings scatter.
Potency means the concentration at half of the fitted maximal effect.

Test: Cell Viability - LYMP1-002 - Assay at 24 hr (AID 993)
Conditions: LYMP1-002 lymphoblastoid cells viability; series mostly up to 92.2 µM
Text: NIH Chemical Genomics Center [NCGC]
NIH Molecular Libraries Screening Centers Network [MLSCN]
National Institutes of Environmental Health Sciences [NIEHS]
National Toxicology Program [NTP]
We have developed a 1536-well cell-based assay for quantitative high throughput screening (qHTS) against a number of cell lines to determine in vitro cytotoxicity of small molecules. This particular assay uses a human lymphoblastoid cell line (LYMP1-002) purchased from Coriell Institute for Medical Research.
NCGC Assay Protocol Summary:
The CellTiter-Glo luminescent cell viability assay (Promega) is a homogeneous method to measure the number of viable cells in culture. The end point readout of this assay is based on quantitation of intracellular ATP, an indicator of metabolic activity, using the luciferase reaction. Luciferase catalyzes the oxidation of beetle Luciferin to oxyluciferin and light in the presence of ATP. The luminescent signal is proportional to amount of ATP present.
Using the CellTiter-Glo luminescent cell viability assay, the amount of cellular ATP was measured in the lymphoblastoid cell line with complete culture medium following compound treatment for 24 hours. The assay was performed in opaque white Kalypsys 1536-well plates. In the screen, tetraoctylammonium bromide was used as positive control. Library compounds were measured for their ability to cause acute toxicity in the cell line, as reflected by a decrease in intracellular ATP levels, in a concentration-dependent manner. […] AC50 values were determined from concentration-response data modeled with the standard Hill equation.
qHTS protocol for CellTiter Glo lymphoblastoid cellular assay
[Step] [Parameter] [Value] [Description]
1. Reagent; 5 uL; 2500 lymphoblastoid cells/well
2. Time; 5 hr; 37 C incubation
4. Controls; 23 nL; Tetraoctylammonium bromide 6.4pM to 92 uM
5. Time; 24 hr; 37 C incubation
6. Reagent; 5 uL; CellTiter Glo reagent
7. Time; 30 min; Room Temperature
8. Detection; Luminescence; Viewlux plate reader
Keywords: cell viability, cytotoxicity, lymphoblastoid cell line, luminescence, NTPHTS, NTPHTS_NCGC, NIEHS, DSSTox, MLSMR, MLSCN, NIH Roadmap, qHTS, NCGC
In the case of `Cc1cccc([N+](=O)[O-])c1C`, the Potency is reported as “inactive”. In the case of `COC(=O)c1ccc(C=O)cc1`, the Potency is reported as “inactive”. In the case of `CCCCCCCCCCCCCC(=O)O`, the Potency is reported as “inactive”. In the case of `CC1=CC(C)(C)Nc2ccccc21`, the Potency is reported as “inactive”. In the case of `C=CCc1ccc(OC)c(OC)c1`, the Potency is reported as “inactive”. In the case of `O=C(O)c1ccccc1`, the Potency is reported as “inactive”. In the case of `CC(C)=CCCC(C)CCO` (stereo not given), the Potency is reported as “inactive”. With `C=Cc1ccccc1Cl` the Potency was “inactive”. In the case of `COCC(=O)O`, the Potency is reported as “inactive”. In the case of `CCCCC(CC)CN` (stereo not given), the Potency is reported as “inactive”. For `CC1(C)CC(N=C=O)CC(C)(CN=C=O)C1` (stereo not given), the Potency was “inactive”. For `c1ccccc1`, the Potency was “inactive”. For `C/C=C\c1ccc(OC)cc1`, the Potency was “inactive”. In the case of `O=C(O)CC(C(=O)O)C(CC(=O)O)C(=O)O` (stereo not given), the Potency is reported as “inactive”. With `COc1ccc2nc(N)sc2c1` the Potency was “inactive”. With `Clc1cc(Cl)c(Cl)c(Cl)c1Cl` the Potency was “inactive”. For `C=C(C)C1CC=C(C)C(O)C1` (stereo not given), the Potency was “inactive”. With `O=C1c2ccccc2C(=O)C1c1ccc2ccccc2n1` the Potency was “inactive”. In the case of `CCCN(CCC)C(=O)SCC`, the Potency is reported as “inactive”. In the case of `CC12CCC(CC1=O)C2(C)C` (stereo not given), the Potency is reported as “inactive”. For `O=C1CCc2ccccc2O1`, the Potency was “inactive”. In the case of `CC1=C2[C@H](/C=C(\C)C(=O)O)CC[C@@H](C)[C@H]2CC1`, the Potency is reported as “inactive”. For `O=C(O)c1ccc(O)cc1O`, the Potency was “inactive”. For `C=CC(=O)OCCOCCOCCOCCOC(=O)C=C`, the Potency was 25.1 µM (active). With `Cc1ccc([N+](=O)[O-])cc1N` the Potency was “inactive”. For `C=CCOC(=O)c1ccccc1C(=O)OCC=C`, the Potency was “inactive”. With `O=C(/C=C/c1ccc(O)c(O)c1)O[C@@H](C(=O)O)[C@@H](OC(=O)/C=C/c1ccc(O)c(O)c1)C(=O)O` the Potency was “inactive”. With `C[C@H](CCC(=O)O)[C@H]1CC[C@H]2[C@@H]3CC[C@@H]4C[C@H](O)CC[C@]4(C)[C@H]3CC[C@]12C` the Potency was “inactive”. With `ClCCCl` the Potency was “inactive”. For `c1ccc2c(c1)[nH]c1ccccc12`, the Potency was “inactive”. In the case of `CCCCCCCCCCCCCCC1CO1` (stereo not given), the Potency is reported as “inactive”. In the case of `Clc1cc(Cl)c(Cl)cc1Cl`, the Potency is reported as “inactive”. With `CN(C)C=O` the Potency was “inactive”. With `COC(=O)c1ccc(C)cc1` the Potency was “inactive”. In the case of `COc1ccc(/C=C/c2cc(OC)cc(=O)o2)cc1`, the Potency is reported as “inactive”. For `CCC(O)OC(O)CC` (stereo not given), the Potency was “inactive”. In the case of `c1ccc2c(c1)c1cccc3ccc4cccc2c4c31`, the Potency is reported as “inactive”. For `CN(C)CCCCCCN(C)C`, the Potency was “inactive”. In the case of `O=S(=O)(O)c1ccccc1`, the Potency is reported as “inactive”. For `CC(=O)OC/C=C(\C)CCC=C(C)C`, the Potency was “inactive”.
